Source: PubChem (National Center for Advancing Translational Sciences (NCATS))
The list is not random: actives were taken first. Their share in the collection is about 12%.
Sm TGR block: qHTS Assay for the Inhibitors of Schistosoma Mansoni Peroxiredoxins. Schistosoma mansoni thioredoxin glutathione reductase (TGR), Q962Y6. purified TGR, DTNB reduction, TNB absorbance 405 nm. Potency, µM (highest dose often 114 µM), for inactives: top-dose activity change, negative = inhibition, hits mostly inhibitors. 3% of 360,000 active. AID 485364, 2010; further: on the % scale 0 is the no-effect control and ±100 the full control effect; nearly all actives have a fitted effect of over 60% in size
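TGR 20 nM + NADPH 100 uM (dispensed conc.), cpd preinc 15 min RT; start with NADPH (500 uM addition) then DTNB (15 mM addition). Kinetic TNB absorbance, 405 nm filter. Four-parameter Hill fit across titration.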
SARS PLpro yeast: qHTS of Yeast-based Assay for SARS-CoV PLP | S. cerevisiae expressing SARS-CoV PLpro, growth rescue | Potency, µM (top dose mostly 32.9 µM), inactives show top-dose activity, positive = growth rescue, hits mostly activators | 0.19% of 330,000 active; calls by dose curve; further: 0% is about no effect; nearly all actives have a fitted effect of over 55% in size
Pf growth 48h: Primary qHTS for delayed death inhibitors of the malarial parasite plastid, 48 hour incubation. P. falciparum luciferase growth in erythrocytes, 48 h. Potency, µM (series often up to 28.7 µM), inactives show at the top dose activity change, negative = inhibition, hits mostly inhibitors. 5.9% of 310,000 active; further: on the % scale 0 is the no-effect control and ±100 the full control effect
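In quantitative HTS format, infected erythrocytes bearing luciferase-reporter parasites were treated for a single generation at 37 C. Luminescence after adding detection reagent served as the growth measure.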
Pf growth 96h: Primary qHTS for delayed death inhibitors of the malarial parasite plastid, 96 hour incubation; P. falciparum luciferase reporter growth, 96 h; Potency, µM (doses to about 28.7 µM), for the others: at the top dose activity change, negative = inhibition, most hits filed as inhibitors; 6.9% of 320,000 active; AID 504834, 2011; further: on the % scale 0 is the no-effect control and ±100 the full control effect
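Cell-based qHTS: luciferase-tagged P. falciparum in erythrocytes (2% hematocrit, 0.05% parasitemia final) incubated with compounds for 96 hours, 37 C, 5% CO2; luciferase detection reagent then added and luminescence measured.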
* hit, by the source's call; ? = inconclusive; / = no result given. Unless noted, the call rests on the fitted dose curve; in most records, active means well fitted curve in the direction sought with a large enough effect; inconclusive means small, poorly fitted or top-dose-only effect, or another doubt; inactive means no such curve, though single readings can be large; an effect the other way counts as inactive or inconclusive. Potency means the concentration at half of the fitted maximal effect.

SMILES	Sm TGR block	SARS PLpro yeast	Pf growth 48h	Pf growth 96h
COc1ccc(Oc2coc3cc(OC(=O)c4cccs4)ccc3c2=O)cc1	-16.6%	1.1%	54.3%	4.15µM*
CCN(Cc1ccccc1)C(=O)CCc1c(C)nc2c(c(C)nn2-c2ccc(C)c(C)c2)c1C	1.4%	/	/	/
Cc1ccc(-n2c(C)cc(C3N=C(N)Nc4nc5ccccc5n43)c2C)c(C)c1 (stereo not drawn)	-13.6%	0.9%	8.28µM*	-24.6%
COc1cc(C(=O)c2nccc3cc(OC)c(OC)cc23)c([N+](=O)[O-])cc1OC	-0.6%	0.5%	?	?
CCN(CC)CC(=O)Nc1sc(C)cc1C(=O)c1ccc(C)cc1	4.7%	20.7%	?	-23.7%
COc1ccc(C(C)=O)cc1COC(=O)c1ccc(S(=O)(=O)N2CCOCC2)cc1	17.8µM*	-10.5%	?	/
N#C/C(=C\c1ccc(-c2ccc(C(=O)O)cc2)o1)C(=O)Nc1ccc(F)cc1	-7.4%	0.6%	-16.7%	9.28µM*
C#CCOCCOCCOCCNc1nc(N2CCN(C(=O)Cn3cc(CCCCN)nn3)CC2)nc(N2CCN(C(=O)Cn3cc(CCCCN)nn3)CC2)n1	-14.1%	-9.3%	2.1%	-22.8%
Cc1ccc(C(C)C)c(OCCNCc2ccccc2)c1	-31.9%	0.0%	8.3%	336.2%
Cc1ccc(-c2csc(N3CCC[C@@H]3C(=O)NCCn3c(-c4ccncc4)nc4ccccc43)n2)cc1	-2.0%	1.6%	?	3.29µM*
O=C(c1cnn(-c2cccc(F)c2)c1-n1cccc1)N1CCN(c2ccccc2F)CC1	9.7%	/	/	/
COc1cc2c(cc1OC)C(COc1ccc3c(C)cc(=O)oc3c1)N(C(=O)c1cccc(C)c1)CC2 (stereo not drawn)	-1.4%	/	/	/
CCOC(=O)C1=C(C)Nc2sc(C(=O)c3ccc(C)cc3)c(N)c2C1c1ccc(C(=O)OC)cc1 (stereo not drawn)	-1.2%	0.5%	11.7µM*	5.22µM*
O=C(O)CSCC(=O)N1CCN(c2ccnc3cc(Cl)ccc23)CC1	-7.3%	1.7%	?	?
CC(C)n1nccc1N(Cc1ccc(Br)cc1)S(=O)(=O)c1ccccc1	-1.6%	-12.0%	13.1µM*	5.22µM*
O=S(=O)(c1ccccc1)N1CCCc2ccccc21	-10.4%	-6.6%	2.0%	39.1%
CC(=O)c1ccc(OCC(C)C)c(CC(C(N)=O)C(N)=O)c1	-22.7%	4.2%	1.5%	-13.3%
CC(C)C1Oc2ccccc2N(CC(=O)N(Cc2ccncc2)Cc2ccco2)C1=O (stereo not drawn)	31.6µM*	21.4%	?	10.9%
Cc1ccc(Nc2ccc(N3CCN(C(=O)c4ccc([N+](=O)[O-])cc4Cl)CC3)nn2)cc1	-4.6%	/	/	/
O=C(CCS(=O)(=O)c1ccc(F)cc1)Nc1nnc(-c2ccc(F)cc2)o1	2.4%	0.0%	-1.8%	?
Cc1ccccc1Cn1c(Oc2ccccc2F)nc2c1c(=O)n(C)c(=O)n2C	12.3%	/	/	/
CCOCCCNC(=O)c1cn(CC)c2ccc(S(=O)(=O)N3CCOCC3)cc2c1=O	2.9%	1.6%	-9.9%	10.4µM*
O=C(c1cc2cc(F)ccc2[nH]1)N(Cc1cccnc1)CC1CCCN(C2CCCCC2)C1 (stereo not drawn)	-5.4%	-7.8%	2.62µM*	?
CC(=O)c1ccc(OCC(=O)OCC(=O)NCc2ccco2)cc1	-24.5%	-2.7%	-20.1%	-9.2%
CC1C/C(=C/c2ccco2)C(=O)/C(=C/c2ccco2)C1 (stereo not drawn)	1.41µM*	-42.7%	50.1%	8.28µM*
SMILES	Sm TGR block	SARS PLpro yeast	Pf growth 48h	Pf growth 96h
CCOC(=O)c1c(C)[nH]c(C)c1S(=O)(=O)NCC(=O)Nc1cccc(C#N)c1	13.3%	/	/	/
CC(C)(C)OC(=O)N1CCC(NC(=O)c2nc[nH]c2C(=O)N2CCN(C(=O)OC(C)(C)C)CC2)CC1	-9.2%	-9.0%	10.4µM*	?
CC1CCN(CCCNC(=O)c2ccc(Cn3c(=S)[nH]c4ccc(Br)cc4c3=O)cc2)CC1	-4.6%	-0.8%	13.1µM*	15.9%
Cc1ccc(CS(=O)Cc2ccc(C(=O)NC3CCC(C)CC3)o2)cc1 (stereo not drawn)	?	?	-15.0%	-2.1%
CC1CC(C)CN(CC(=O)NC(c2ccccc2)c2ccccc2)C1 (stereo not drawn)	0.0%	0.0%	11.7µM*	5.3%
COc1ccc(NC(=S)N2CCN(S(=O)(=O)c3ccc(F)cc3)CC2)cc1	-20.9%	0.9%	?	?
CC(C)c1ccc(NC2CCCN(C(=O)CCN3CCOCC3)C2)cc1 (stereo not drawn)	-1.0%	-5.4%	-7.1%	?
CCN1CCN(Cc2ccc(NC(=O)c3cc(NC(=O)C4=NN(c5ccccc5)C(=O)C4)cc(OC)c3)cc2C(F)(F)F)CC1	6.4%	-0.3%	0.928µM*	0.329µM*
COc1cc(OC)cc(C(=O)N2CCC(C(=O)NCCc3ccccc3)CC2)c1	6.4%	1.7%	1.6%	125.6%
CN(C)c1ccc(-c2cccc(C3CC=CC4C3C(=O)N(Cc3ccccc3)C4c3ccc(C(F)(F)F)cc3)c2)cc1 (stereo not drawn)	-34.9%	-0.7%	?	?
C=C1C(CCl)(CCl)C2(Cl)C(Cl)C(Cl)C1(Cl)C2(Cl)Cl (stereo not drawn)	/	/	1.9µM*	2.69µM*
Cc1c2ccncc2c(C)c2c1[nH]c1ccccc12	-1.4%	-3.7%	1.04µM*	1.04µM*
Cc1cc(C)n(-c2nc3ccccc3nc2N2CCN(S(=O)(=O)c3cccc(C#N)c3)CC2)n1	-11.1%	-4.3%	4.15µM*	20.9%
O=C(CS(=O)c1ccccc1[N+](=O)[O-])Oc1ccc(Br)cc1 (stereo not drawn)	25.1µM*	-7.4%	-3.5%	?
CCC1CN(C(=O)N2CCC(C(=O)NCc3cccs3)CC2)c2ccccc2O1 (stereo not drawn)	-10.1%	/	/	/
CC1=C(/C=C/C(C)=C/C=C/C(C)=C/C=C/C=C(C)/C=C/C=C(C)/C=C/C2=C(C)C(=O)CCC2(C)C)C(C)(C)CCC1=O	/	/	4.6%	-1.1%
O=C(Cc1ccc([N+](=O)[O-])cc1)N1CCc2ccccc2C1	-7.3%	-6.4%	-4.0%	?
COc1ccc(C2N(c3ccc(Cl)cc3)N=C(C(C)=O)N(C)N2C(C)=O)cc1 (stereo not drawn)	-15.8%	-1.6%	?	?
Cc1c(C(=O)Nc2ccccc2Br)oc2ccc(S(=O)(=O)N3CCCCCC3)cc12	-0.2%	/	/	/
Cc1cc(C)cc(C(=O)NC(CC(N)=O)c2ccc(N3CCCCCC3)c([N+](=O)[O-])c2)c1 (stereo not drawn)	-10.4%	-3.6%	8.8%	4.2%
COc1ccc(OC)c(NC(=O)CSc2nnc(Cc3cccn3C)n2-c2ccc(F)cc2)c1	-33.3%	-11.1%	13.1µM*	-13.1%
CC(C)(C)n1nnnc1C(c1cccnc1)N1CCN(c2ccccn2)CC1 (stereo not drawn)	-7.5%	-0.3%	?	0.4%
COc1ccc(CCN2C(=O)CC(Nc3ccc(N4CCOCC4)cc3)C2=O)cc1OC (stereo not drawn)	20µM*	/	?	/
CCOc1ccc(NC(=O)/C=C/c2ccccc2)c([N+](=O)[O-])c1	3.2%	2.1%	9.28µM*	8.28µM*
CCCc1nc2sc3c(=O)[nH]cnc3c2c2c1CCCC2	-1.4%	0.4%	54.8%	15.2%
COc1ccc(N2CCN(C(CNC(=O)c3ccc(C)cc3)c3ccc4c(c3)OCO4)CC2)cc1 (stereo not drawn)	4.8%	/	/	/
COc1ccc(N2CCN(S(=O)(=O)c3ccc4c(c3)NC(=O)CC(=O)N4)CC2)cc1	11.2µM*	6.2%	-7.7%	?
CC(=O)c1ccc(NC(=S)N2CCCCCC2)cc1	-8.3%	-0.8%	95.2%	3.2%
